# Most compounds without a hit are left out; they make up all but 1.3% or so of the library.
# GC-B act = human GC-B receptor activators, primary screen, HEK293 GC-B cells, cGMP TR-FRET, EC30 CNP; 0% at EC30 CNP, 100% saturating CNP; activation, % at 10 µM; 370,000 tested, 0.11% active;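 active means activation at 10 µM reaching about 35% in either raw or pattern-adjusted values, limit read from the data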
# NPR1 activator = GC-A stimulated cGMP production enhancers – HEK293 GC-A cells, cGMP TR-FRET, EC30 ANP, primary screen. Atrial natriuretic peptide receptor 1 (Homo sapiens), P16066. 0% at EC30 ANP, 100% saturating ANP. activation, % at 10 µM. 370,000 tested, 0.14% active. AID 1671463, 2021; in the data active means activation above about 40%
# Target sequence (P16066 whole entry, looked up): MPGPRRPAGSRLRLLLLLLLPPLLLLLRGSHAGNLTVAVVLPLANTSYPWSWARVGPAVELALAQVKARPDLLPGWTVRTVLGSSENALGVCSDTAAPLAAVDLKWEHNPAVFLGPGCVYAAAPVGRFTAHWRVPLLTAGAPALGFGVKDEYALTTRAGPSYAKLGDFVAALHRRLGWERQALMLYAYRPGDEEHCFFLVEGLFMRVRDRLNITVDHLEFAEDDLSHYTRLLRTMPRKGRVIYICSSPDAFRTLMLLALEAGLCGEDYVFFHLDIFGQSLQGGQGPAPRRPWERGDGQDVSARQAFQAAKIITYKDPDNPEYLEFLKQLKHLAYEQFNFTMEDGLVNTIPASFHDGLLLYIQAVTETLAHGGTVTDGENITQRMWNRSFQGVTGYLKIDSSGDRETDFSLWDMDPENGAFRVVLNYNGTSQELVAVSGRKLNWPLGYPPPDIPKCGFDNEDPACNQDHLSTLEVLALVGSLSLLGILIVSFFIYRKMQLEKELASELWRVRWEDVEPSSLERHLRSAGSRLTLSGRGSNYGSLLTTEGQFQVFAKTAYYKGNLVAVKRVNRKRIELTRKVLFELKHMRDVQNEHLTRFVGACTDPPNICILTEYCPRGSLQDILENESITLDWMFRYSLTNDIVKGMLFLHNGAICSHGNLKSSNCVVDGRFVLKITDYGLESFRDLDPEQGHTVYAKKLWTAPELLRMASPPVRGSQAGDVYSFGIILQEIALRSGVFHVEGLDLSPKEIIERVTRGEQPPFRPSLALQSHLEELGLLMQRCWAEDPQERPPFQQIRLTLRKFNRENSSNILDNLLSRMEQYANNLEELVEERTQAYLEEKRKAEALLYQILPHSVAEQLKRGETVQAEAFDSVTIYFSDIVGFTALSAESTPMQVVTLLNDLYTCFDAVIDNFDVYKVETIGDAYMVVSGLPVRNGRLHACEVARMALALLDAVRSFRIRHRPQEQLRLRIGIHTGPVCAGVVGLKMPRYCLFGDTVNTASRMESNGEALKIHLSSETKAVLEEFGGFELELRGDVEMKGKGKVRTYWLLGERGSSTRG
# ADAM10 inh = human ADAM10 inhibitors, primary screen, biochemical, QFRET, HTS | 370,000 tested, 0.62% active | AID 720582, 2013 | Disintegrin and metalloproteinase domain-containing protein 10 (Homo sapiens), O14672 | inhibition, % at 7 µM | recombinant ADAM10, EDANS/DABCYL FRET peptide cleavage, 3 h;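 active means inhibition above a per-campaign cutoff equal to the mean of compounds falling between control-based bounds plus 3 SD, cut at about 20% in these data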
# ADAM17 inh = ADAM17 inhibitors, primary screen, biochemical, QFRET; Disintegrin and metalloproteinase domain-containing protein 17 (Homo sapiens), P78536; inhibition, % at 6.95 µM; AID 720648, 2013; 370,000 tested, 0.83% active; recombinant ADAM17, EDANS/DABCYL FRET peptide cleavage;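 active means inhibition above the mean of compounds lying between control limits plus 3 SD, set per campaign, cut at about 8.5% in these data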
# ADAM10 counter = ADAM10 inhibitors, counter-screen for ADAM17 exosite inhibitor project, biochemical, FRET, human ADAM10; shares compounds with ADAM17 inh; 2,900 tested, 47% active; inhibition, % at 6.95 µM; recombinant ADAM10, EDANS/DABCYL FRET peptide cleavage, 3 h; AID 743256, 2014;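 active means mean inhibition over the triplicate runs exceeds the activity threshold set in the earlier primary screen, cut at about 20% in these data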
# ADAM17 confirm = ADAM17 inhibitors, hit retest, confirmation, biochemical, QFRET peptide cleavage; shares compounds with ADAM17 inh; recombinant ADAM17, EDANS/DABCYL QFRET peptide cleavage; inhibition, % at 6.95 µM; 2,900 tested, 65% active; AID 743257, 2014;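 active means mean inhibition across replicates above the hit cutoff set in the primary screen, cut at about 8.5% in these data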
# Hits are given with their value; 0 = inactive; - = no result given.
SMILES,GC-B act,NPR1 activator,ADAM10 inh,ADAM17 inh,ADAM10 counter,ADAM17 confirm
O=C(Cc1cccs1)Nc1nc(-c2ccc(F)c(F)c2)cs1,0,0,0,0,-,-
O=C(NC1CCCCN(Cc2cccc(Cl)c2)C1=O)c1ccc(COc2ccccc2)cc1 (centres undefined),0,0,0,10.5,0,11.4
CC(C)C[C@H](NC(=O)c1nc[nH]c1C(=O)N1CCc2ccccc2C1)C(=O)OCc1ccccc1,0,0,0,0,-,-
O=C(CC(CC(=O)c1ccccc1)c1ccccc1)c1ccccc1,0,0,0,0,-,-
O=C(/C=C/c1ccc(S(=O)(=O)NCc2ccco2)cc1)NCc1ccccc1Cl,0,0,0,9.9,0,0
COc1cccc(NC(=O)C2(S(=O)(=O)c3ccc(Cl)cc3)CC2)c1,0,0,0,0,-,-
CC1(C)C([N+](=O)[O-])C(c2ccccc2O)NC(c2ccccc2O)C1[N+](=O)[O-] (centres undefined),0,0,0,9.3,23,15
Cc1cccc(Nc2nnc(SCC(=O)c3ccc(Br)s3)s2)c1C,0,0,0,12,0,12
O=C(COC(=O)c1ccccc1Cc1ccccc1)Nc1ccc(SC(F)F)cc1,0,0,0,9.6,20.3,13.6
N#CCCN(Cc1ccccc1)C(CCc1ccccc1)C(=O)NC1CCCCC1 (centres undefined),0,0,0,0,-,-
O=C1CC(N(CCc2ccccc2)C(=S)Nc2ccccc2)C(=O)N1c1ccc(F)cc1 (centres undefined),0,0,0,0,-,-
CC(=O)N1c2ccc(C)cc2Sc2c1ccc1ccccc21,0,0,0,12,0,9.0
Cc1ccc(C2C3=C(CC(C)(C)CC3=O)N=C3c4ccccc4C(=O)C32)cc1 (centres undefined),0,0,0,8.7,0,0
COc1ccc(CCN2C(=S)N(c3ccccc3)C(=O)C2CC(=O)O)cc1OC (centres undefined),0,0,0,0,-,-
CC(C)(C)OC(=O)C[C@@H]1C/C=C\C[C@@H](CC(=O)N[C@H](CO)Cc2ccccc2)C(=O)N2CCC[C@@H]2COC1=O,0,0,0,0,-,-
Cc1ccc(S(=O)(=O)/N=C2/NC(=O)/C(=C/c3cc([N+](=O)[O-])ccc3O)S2)cc1,0,0,0,8.6,0,0
CC(Nc1nc(-c2ccccc2O)nc2ccccc12)c1ccccc1 (centres undefined),0,0,0,0,-,-
NN/C(=C\[N+](=O)[O-])Nc1ccc(Cl)cc1,0,0,0,0,-,-
O=C(CSc1nc2ccccc2[nH]1)N1c2ccccc2Sc2ccccc21,0,0,0,12.2,23.6,14.2
CCc1ccc(C(=O)N/N=C(\C)c2ccncc2)s1,0,0,0,0,-,-
CC(C)(C)N(Cc1ccccc1)C(=O)CSc1nc2ccccc2c(=O)[nH]1,0,0,0,9.0,0,0
CC(C)(C)NC(=O)C(c1ccc(O)cc1)N(C(=O)Cn1nnc(-c2ccc(F)cc2)n1)c1ccccc1F (centres undefined),0,0,0,9.9,38.6,18.0
COc1cc(NC(=O)CCn2c(=S)oc3ccccc32)cc(OC)c1OC,0,0,0,0,-,-
CCC(C)[C@H](N)c1nnc(SCC(=O)c2ccc(Cl)cc2)o1 (some centres undefined),0,0,0,9.2,0,0
COC(=O)c1cccc(Cn2c(Cl)c(/C=N/Nc3ccccc3C)sc2=O)c1,0,0,0,9.5,0,12.0
SMILES,GC-B act,NPR1 activator,ADAM10 inh,ADAM17 inh,ADAM10 counter,ADAM17 confirm
CCN1C(=O)C(CC(=O)Nc2ccc(OC)cc2)N(CCc2ccc(OC)cc2)C1=S (centres undefined),0,0,0,11.3,32.3,14.7
O=C(Cc1ccccc1)NC1CCN(C(=O)NCc2ccccc2)CC1,0,0,0,0,-,-
CC(=O)c1cccc(NC(=O)COC(=O)CCC(=O)c2ccc(F)cc2)c1,0,0,0,8.9,0,0
COc1ccc(Br)cc1/C=N/Nc1cccc(C(=O)O)c1,0,0,0,0,-,-
COc1ccccc1NC(=O)CSc1nnc(COc2ccc(Cl)cc2)n1Cc1ccco1,0,0,0,0,-,-
Oc1c(C(c2ccccn2)N2CCC(Cc3ccccc3)CC2)cc(Cl)c2cccnc12 (centres undefined),0,0,0,32.5,22.6,39.0
COC(=O)[C@H](C(C)C)N(Cc1ccccc1)S(=O)(=O)CCN1CCN(c2ccccc2)CC1,0,0,0,0,-,-
Cc1ccc(NS(=O)(=O)c2ccc(NC(=O)c3cccs3)cc2)c(C)c1,0,0,0,0,-,-
COC(=O)c1ccc2nc(C3CCCCC3)c(Cc3ccccc3)n2c1,0,0,0,0,-,-
CCNC(=O)C(=O)NCC(c1ccc2c(c1)OCO2)N1CCOCC1 (centres undefined),0,0,0,0,-,-
CCN(CC)C(=O)N1CCC(NC(=O)Cc2ccccc2)CC1,0,0,0,9.4,0,0
CN(C)S(=O)(=O)c1ccc(NC(=O)COC(=O)CC2CC3CCC2C3)cc1 (centres undefined),0,0,0,8.6,20,14
O=C(CCCc1c[nH]c2ccccc12)Nc1ccc2ccccc2c1,0,0,0,10.0,0,0
CC(C)(C)c1ccc(OCCC(=O)OCC(=O)NCc2ccccc2)cc1,0,0,0,0,-,-
O=C(Nc1ccccc1)n1ccc2ccc(-c3ccc4cc[nH]c4c3)cc21,0,0,0,0,-,-
c1ccc(Cc2cnc(N3CCN(Cc4ccc5c(c4)OCCO5)CC3)nc2)cc1,0,0,0,11,0,0
COc1cc(NC(=S)NCCC(c2ccccc2)c2ccccc2)c(OC)cc1Cl,0,0,0,9.7,25.2,13.6
O=C(Cc1cccc(C(F)(F)F)c1)NCc1cccc(Cl)c1,0,0,0,0,-,-
O=C(Nc1ccccc1C(F)(F)F)OC1CCC12CCC(c1ccccc1)CC2 (centres undefined),0,0,0,0,-,-
Cc1ccc(S(=O)(=O)N2CCN(c3ccc(C(F)(F)F)cc3[N+](=O)[O-])CC2)cc1,0,0,0,10.3,21.6,11.2
Cc1ccc(C2=NNC(=O)C(P(=O)(c3ccccc3)c3ccccc3)C2)cc1 (centres undefined),0,0,0,9.4,0,0

# From PubChem
